Data on 37 molecules can be found in paper PMC5540273 (PLoS ONE, 2017).
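Further: KINOMEscan kinase panel screen.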

The subject of the assay is T1, ERK5.
T1 construct: gene MAPK7
The conditions noted are these: concentration: 1 μM, replicates: in singlicate; n = 1.
`Nc1ncnc2c1ncn2-c1ccc(Cl)cc1` [AH2635]: the “%Inh” value is listed as 0%.
For `Nc1nc(-c2ccccc2F)c(-c2ccnc3ccccc23)s1` [GW560459], the “%Inh” value is 0%.
For `COc1cc2ncn(-c3cc(OCc4ccc(S(C)(=O)=O)cc4)c(C(N)=O)s3)c2cc1OC` [GW869979], the “%Inh” value came to 0%.
As for `CCC(=O)c1c(-c2ccccc2)c2cc(Cl)ccc2c(=O)n1Cc1cc(C(=O)NC2CC2)n(C)n1`, the figure is 4%; as for `Nc1n[nH]c2nnc(-c3ccccc3)c(-c3ccccc3)c12` [GW554060], 0%; as for `OCCCNc1nccc(-c2c(-c3cccc(C(F)(F)F)c3)nn3cc(C(F)(F)F)ccc23)n1` [GW630813], 0%.
As to `O=C(NCCNc1ccnc(Nc2ccc(F)cc2)n1)Nc1ccc2c(c1)OCO2` [GSK1379882], the “%Inh” value is 2%.
On to `CCC(=O)c1c(-c2ccccc2)c2cc(Cl)ccc2c(=O)n1Cc1cc(S(C)(=O)=O)n(CCC(C)(C)O)n1`, for which the “%Inh” value came out at 15%.
As for `FC(F)(F)c1ccc(-c2ncn(CCCN3CCOCC3)c2-c2ccncc2)cc1` [SB-217780], the figure is 0%; as for `COC(=O)c1c(-c2ccccc2)c2cc(Br)ccc2c(=O)n1Cc1ccc(S(C)(=O)=O)cc1`, 8%; as for `CCCNC(=O)Nc1ccc(Oc2ncnc3ccn(C)c23)cc1`, 3%.
Turning to `CCn1c(-c2ccoc2)nc2cnccc21` [SB-733887], the “%Inh” value turned out to be 0%.
Take `CCn1c(-c2nonc2N)nc2ccccc21` [SB-693162/GW549034]: the “%Inh” value was 0%.
As for `Cc1nc(N(C)[C@H]2CN(C(=O)CC#N)CC[C@H]2C)c2cc[nH]c2n1`, the “%Inh” value is reported as 7%.
With `CCC(=O)c1c(-c2ccccc2)c2cc(Cl)ccc2c(=O)n1Cc1ccc(C(=O)O)cc1`, the “%Inh” value is recorded as 0%.
As to `COc1ccc(Nc2nccc(N3CCC(NS(=O)(=O)c4ccc(NC(C)=O)cc4)C3)n2)cc1` (stereo not shown) [GSK1379729], the “%Inh” value worked out at 0%.
Regarding `CCc1nc(-c2cccc(C)c2)c(-c2ccncc2)s1`, the “%Inh” value came out at 4%.
On to `COc1cc(Nc2ccnc3ccc(C(F)(F)F)cc23)cc(OC)c1OC` [GW577382], for which the “%Inh” value was found to be 0%.
On to `COc1ccc(-c2cc3c(C)nc(N)nc3n([C@H]3CC[C@H](O)CC3)c2=O)cn1`, for which the “%Inh” value is on record as 0%.
For the molecule `Cc1ccc(-c2ccc3c(ccc4sc5c(c43)NC[C@@H](C)N=C5N(C)C)n2)cn1`, the “%Inh” value came out at 2%.
Take `Cc1nnc(-c2ccc(C)c(-c3ccc(C(=O)O)cc3)c2)o1` [GW608005]: the “%Inh” value worked out at 0%.
Turning to `COC(=O)c1c(-c2ccccc2)c2cc(C)ccc2c(=O)n1Cc1ccccc1`, the “%Inh” value was determined as 0%.
As for `COc1cccc(C2=C(Nc3cccc(C(=O)O)c3)C(=O)NC2=O)c1` [SB-390770], the “%Inh” value stood at 0%.
Under `Fc1cccc(CSc2nnc(-c3ccc4c(c3)CCO4)o2)c1` stands 0%; under `Cc1cccc(-c2cc(-c3c[nH]nc3-c3ccccn3)ccn2)c1` [GW679395], 0%.
In the case of `CN(C)c1cc(-c2ccc3c(N)n[nH]c3c2)nc(N)n1` [GSK2219329], the “%Inh” value came out at 0%.
With `Cn1c(=O)c(F)c(Nc2ccc(I)cc2F)c2c(=O)n(OC[C@H](O)CO)cnc21`, the “%Inh” value is given as 24%.
For `Cc1nnc(-c2ccc3ncn(-c4ccc(S(C)=O)cc4)c3c2)o1` (stereo not shown), the “%Inh” value was found to be 3%.
For the molecule `CCC(=O)c1c(-c2ccccc2)c2cc(Cl)ccc2c(=O)n1Cc1cc(S(C)(=O)=O)n(CC(N)=O)n1`, the “%Inh” value was determined as 0%.
As to `COc1cccc(-n2cnc3c(N)ncnc32)c1` [SKF-97416], the “%Inh” value came out at 0%.
For `CCCC(=O)Nc1n[nH]c2ncc(-c3cccc4ccccc34)cc12` [SB-642057], the “%Inh” value was 0%.
Under `CN1C(=O)C(Nc2cc(Cl)c(O)c(Cl)c2)=C(c2ccc(Cl)cc2)C1=O` [SB-404321] stands 0%; under `Nc1nccc2scc(-c3ccc4c(c3)CCN4C(=O)Cc3ccccc3)c12` [GSK2576924], 10%; under `CCc1ccc(-c2ccc3c(c2)-c2nn(C)cc2S(=O)(=O)N3C)cc1`, 5%.
For the molecule `O=C(NCc1cccs1)c1cc(C(=O)c2c(Cl)cccc2Cl)c[nH]1` [GW823670], the “%Inh” value was 0%.
Under `COC(=O)c1c(-c2ccccc2)c2cc(Br)ccc2c(=O)n1Cc1ccc(NC(=O)CCC(=O)O)cc1` stands 13%.
Under `COc1ccc(CNC(=O)NC2CCN(c3ccnc(Nc4ccc(F)cc4)n3)C2)cc1` (stereo not shown) [GSK1379706] stands 0%.
